Data: PubChem BioAssay (EPA / NIEHS)
Records with an inconclusive call do not appear. Active and inactive are the calls of the source. The calls were made as follows, unless noted: active = hit-call score of the fitted dose curve at least 0.9, where 1 is the maximum; inactive = score below 0.9.

Tests used:
[1] = biological target: human RAR-related Orphan Receptor gamma (RORg), RORC (gene 6097) (UniProt P51449); test: ATG_RORg_TRANS: Attagene TRANS-FACTORIAL HepG2 Assay for human RAR-related Orphan Receptor gamma (RORg) (AID 2283011; active = hit-call score of the fitted dose curve at least 0.9, where 1 is the maximum)
Summary of the method: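 Activity is scored as increase in GAL4-UAS reporter mRNA over DMSO, detected by fluorescent RT-PCR and capillary electrophoresis in HepG2 cells transiently expressing a RORg-Gal4 chimera, 24 h after dosing.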

[2] = biological target: human Retinoid X Receptor beta (RXRb), RXRB (gene 6257) (UniProt P28702); test: ATG_RXRb_TRANS: Attagene TRANS-FACTORIAL HepG2 Assay for human Retinoid X Receptor beta (RXRb) (AID 2283013; active = hit-call score of the fitted dose curve at least 0.9, where 1 is the maximum)
Summary of the method: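 Read-out: reporter mRNA induction via RT-PCR plus capillary electrophoresis fluorescence, analysed as signal increase relative to DMSO. Cells were human HepG2, transiently transfected with GAL4-UAS reporter constructs and chimeric receptor-Gal4 fusions, dosed for 24 h.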

[3] = biological target: human Thyroid Receptor alpha (THRa1), THRA (gene 7067) (UniProt P10827); test: ATG_THRa1_TRANS: Attagene TRANS-FACTORIAL HepG2 Assay for human Thyroid Receptor alpha (THRa1) (AID 2283014; active = hit-call score of the fitted dose curve at least 0.9, where 1 is the maximum)
Summary of the method: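 First, HepG2 cells receive multiple GAL4-UAS reporter units and the chimeric receptor. They are then dosed for 24 h, after which RNA is reverse-transcribed, amplified, labelled, HpaI-cut and sized by capillary electrophoresis; gain relative to DMSO is scored.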

[4] = biological target: Retinoic acid receptor RXR-alpha (Homo sapiens) (UniProt P19793); test: ATG_RXRa_TRANS: Attagene TRANS-FACTORIAL HepG2 Assay for human Retinoid X Receptor alpha (RXRa) (AID 2283012; active = hit-call score of the fitted dose curve at least 0.9, where 1 is the maximum)
Summary of the method: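 Read-out: fluorescent reporter-transcript fragments quantified by capillary electrophoresis after RT-PCR. Transiently transfected HepG2 cells carrying GAL4-UAS reporters and NR-GAL4 chimeras were exposed to chemical for 24 h; activity scored as increase over DMSO.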

[5] = read-out: E-selectin (Homo sapiens) (UniProt P16581); test: BSK_3C_Eselectin: BioMAP Diversity Plus: 3C Assay for Eselectin Biomarker Activity (AID 2283015); conditions: primary human endothelial cells (HUVEC); actives raise or lower the signal
Summary of the method: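 Human vascular endothelium from umbilical vein is exposed to test chemicals for 24 h. E-selectin levels are read by ELISA and compared with DMSO controls.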

[6] = read-out: Interleukin-1 alpha (IL1a), IL1A (gene 3552); test: BSK_BE3C_IL1a: BioMAP Diversity Plus: BE3C Assay for Interleukin-1 alpha (IL1a) Biomarker Activity (AID 2283016); conditions: primary human bronchial epithelial cells; actives raise or lower the signal
Summary of the method: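 ELISA read-out of IL-1a from human lung bronchial epithelial primary cells, 24 h post-dose. Gain or loss of signal fitted relative to DMSO negative control.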

[7] = read-out: Monocyte Chemoattractant Protein-1 (MCP1), CCL2 (gene 6347); test: BSK_3C_MCP1: BioMAP Diversity Plus: 3C Assay for Monocyte Chemoattractant Protein-1 (MCP1) Biomarker Activity (AID 2283017); conditions: primary human endothelial cells (HUVEC); actives raise or lower the signal
Summary of the method: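 Endothelial cells from human umbilical vein are dosed with chemical, cultured 24 h, then assayed for MCP-1 by ELISA; both increases and decreases are modelled against DMSO controls.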

[8] = read-out: Monocyte Chemoattractant Protein-1 (MCP1), CCL2 (gene 6347); test: BSK_4H_MCP1: BioMAP Diversity Plus: 4H Assay for Monocyte Chemoattractant Protein-1 (MCP1) Biomarker Activity (AID 2283018); conditions: primary human endothelial cells (HUVEC); actives raise or lower the signal
Summary of the method: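 HUVEC primary cells, 24 h post-dose, MCP-1 by ELISA. Gain or loss of signal fitted bidirectionally vs DMSO baseline. Cytotoxicity: SRB stain (0.1% after 10% TCA fixation), read 560 nm, parallel cultures.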

[9] = read-out: Human Leukocyte Antigen - DR isotype (HLADR), HLA-DRA (gene 3122); test: BSK_3C_HLADR: BioMAP Diversity Plus: 3C Assay for Human Leukocyte Antigen - DR isotype (HLADR) Biomarker Activity (AID 2283019); conditions: primary human endothelial cells (HUVEC); actives raise or lower the signal
Summary of the method: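 Endothelial cells from human umbilical vein are treated with test chemical; after 24 h, HLA-DR levels are measured by ELISA. Data are fitted in both directions using DMSO as the baseline.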

Measured: AC50

Sequence of Retinoic acid receptor RXR-alpha (Homo sapiens) (P19793 whole entry, looked up, the tested form may be a part): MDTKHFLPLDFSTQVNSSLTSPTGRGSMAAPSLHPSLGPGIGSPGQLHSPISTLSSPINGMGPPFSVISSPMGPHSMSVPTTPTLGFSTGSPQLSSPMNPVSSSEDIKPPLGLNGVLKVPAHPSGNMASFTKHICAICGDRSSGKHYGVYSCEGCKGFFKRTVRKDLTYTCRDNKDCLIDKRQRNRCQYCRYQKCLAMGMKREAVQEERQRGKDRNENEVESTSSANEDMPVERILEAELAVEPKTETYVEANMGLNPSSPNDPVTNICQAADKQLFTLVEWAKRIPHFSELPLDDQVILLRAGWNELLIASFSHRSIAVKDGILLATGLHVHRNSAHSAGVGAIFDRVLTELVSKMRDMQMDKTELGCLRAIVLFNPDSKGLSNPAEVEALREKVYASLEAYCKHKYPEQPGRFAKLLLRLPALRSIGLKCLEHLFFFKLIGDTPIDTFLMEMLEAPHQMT
Sequence of human RAR-related Orphan Receptor gamma (RORg), RORC (gene 6097) (P51449 whole entry, looked up, the tested form may be a part): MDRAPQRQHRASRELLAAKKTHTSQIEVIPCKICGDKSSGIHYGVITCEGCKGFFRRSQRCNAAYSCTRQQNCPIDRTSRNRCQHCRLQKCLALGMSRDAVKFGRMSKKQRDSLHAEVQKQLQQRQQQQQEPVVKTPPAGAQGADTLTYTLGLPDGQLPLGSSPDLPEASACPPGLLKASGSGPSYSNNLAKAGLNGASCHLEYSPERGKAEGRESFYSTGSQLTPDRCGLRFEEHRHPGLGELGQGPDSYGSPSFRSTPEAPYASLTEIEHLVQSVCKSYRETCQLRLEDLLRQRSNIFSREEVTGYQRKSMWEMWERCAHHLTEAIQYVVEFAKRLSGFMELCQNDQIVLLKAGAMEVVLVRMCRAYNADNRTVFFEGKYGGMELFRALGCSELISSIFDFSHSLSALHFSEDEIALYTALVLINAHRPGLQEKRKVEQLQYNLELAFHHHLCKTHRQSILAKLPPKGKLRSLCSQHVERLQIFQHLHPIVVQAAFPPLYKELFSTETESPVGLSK
Sequence of human Thyroid Receptor alpha (THRa1), THRA (gene 7067) (P10827 whole entry, looked up, the tested form may be a part): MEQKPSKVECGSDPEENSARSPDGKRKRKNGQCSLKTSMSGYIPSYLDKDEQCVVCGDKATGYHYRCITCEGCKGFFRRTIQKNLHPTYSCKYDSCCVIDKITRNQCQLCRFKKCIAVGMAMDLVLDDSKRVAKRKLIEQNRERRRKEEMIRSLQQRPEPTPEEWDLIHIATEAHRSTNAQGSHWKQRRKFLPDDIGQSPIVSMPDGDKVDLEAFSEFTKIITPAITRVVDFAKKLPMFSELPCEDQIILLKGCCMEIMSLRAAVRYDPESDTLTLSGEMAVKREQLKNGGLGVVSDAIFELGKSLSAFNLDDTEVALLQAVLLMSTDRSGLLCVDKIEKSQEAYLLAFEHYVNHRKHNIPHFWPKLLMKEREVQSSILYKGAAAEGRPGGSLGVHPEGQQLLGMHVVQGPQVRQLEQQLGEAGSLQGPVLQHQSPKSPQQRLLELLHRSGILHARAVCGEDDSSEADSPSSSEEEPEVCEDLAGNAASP
Sequence of human Retinoid X Receptor beta (RXRb), RXRB (gene 6257) (P28702 whole entry, looked up, the tested form may be a part): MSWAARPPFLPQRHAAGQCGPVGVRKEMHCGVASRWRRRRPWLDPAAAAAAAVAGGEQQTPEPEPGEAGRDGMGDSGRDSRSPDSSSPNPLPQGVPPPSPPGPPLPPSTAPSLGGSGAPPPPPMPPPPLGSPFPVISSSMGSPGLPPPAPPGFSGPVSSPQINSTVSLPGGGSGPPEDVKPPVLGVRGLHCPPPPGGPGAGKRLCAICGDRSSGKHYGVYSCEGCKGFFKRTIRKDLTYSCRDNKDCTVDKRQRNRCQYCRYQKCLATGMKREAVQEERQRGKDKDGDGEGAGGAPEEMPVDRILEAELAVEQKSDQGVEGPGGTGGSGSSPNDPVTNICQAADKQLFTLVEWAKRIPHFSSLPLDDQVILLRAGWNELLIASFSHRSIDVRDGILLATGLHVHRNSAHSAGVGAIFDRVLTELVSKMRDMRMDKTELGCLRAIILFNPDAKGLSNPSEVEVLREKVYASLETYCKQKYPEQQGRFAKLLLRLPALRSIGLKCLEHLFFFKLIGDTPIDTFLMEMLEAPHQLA
Sequence of E-selectin (Homo sapiens) (P16581 whole entry, looked up): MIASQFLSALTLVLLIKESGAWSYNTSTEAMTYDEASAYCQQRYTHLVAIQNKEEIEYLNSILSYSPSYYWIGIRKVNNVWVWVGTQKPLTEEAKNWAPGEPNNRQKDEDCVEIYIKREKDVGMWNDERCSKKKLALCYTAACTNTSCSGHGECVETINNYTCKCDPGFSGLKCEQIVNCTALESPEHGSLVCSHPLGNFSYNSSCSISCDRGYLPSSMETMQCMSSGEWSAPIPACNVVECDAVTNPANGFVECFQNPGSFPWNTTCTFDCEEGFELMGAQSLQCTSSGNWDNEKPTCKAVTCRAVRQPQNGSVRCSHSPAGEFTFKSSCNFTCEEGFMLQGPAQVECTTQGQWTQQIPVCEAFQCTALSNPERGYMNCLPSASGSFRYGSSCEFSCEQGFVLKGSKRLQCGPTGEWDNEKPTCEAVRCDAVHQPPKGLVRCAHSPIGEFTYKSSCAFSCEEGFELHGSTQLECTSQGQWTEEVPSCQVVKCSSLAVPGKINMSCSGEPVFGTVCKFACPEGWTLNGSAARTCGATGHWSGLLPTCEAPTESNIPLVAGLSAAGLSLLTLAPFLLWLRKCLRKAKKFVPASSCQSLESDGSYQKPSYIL

Cc1cccc(C)n1
inactive: [1] | [2] | [3]

O=C(O)C(F)(F)C(F)(F)C(F)(F)C(=O)O
inactive: [1] | [4] | [3] | [5] | [6] | [7] | [8] | [9]

CC1CCCCC1
inactive: [1] | [2] | [3]

OCCCc1cccnc1
inactive: [1] | [2] | [3]

CCN(CC)c1ccc(C=O)c(O)c1
inactive: [1] | [2] | [5] | [6] | [7] | [8]
active: [9] 32.9 µM

O=C(O)C(F)(F)C(F)(F)C(F)(F)OC(F)(C(F)(F)F)C(F)(F)F
inactive: [1] | [4] | [2] | [5] | [6] | [7] | [8] | [9]

CC1=CCC(=O)O1
inactive: [4] | [2]

O=C1c2ccccc2C(=O)c2c(Cl)cccc21
inactive: [4] | [3]
active: [2] 28.4 µM

CC(C)CCCC(C)CCO (centres undefined)
inactive: [1] | [4] | [2]
active: [5] 36.8 µM | [6] 30.6 µM | [7] 30.2 µM | [8] 35.3 µM | [9] 29.9 µM

FC(F)(F)C(F)(F)C(F)(F)CC1CO1 (centres undefined)
inactive: [1] | [4] | [3] | [5] | [6] | [7] | [8] | [9]

CCN(CC)c1ccc2c(c1)Oc1cc(N(CC)CC)ccc1C21OC(=O)c2ccccc21
active: [7] 10 µM | [9] 10 µM
inactive: [1] | [5] | [6] | [8]

O=C1OC(=O)c2ccc3c4c(ccc1c24)C(=O)OC3=O
inactive: [1] | [3]

Oc1ccc2c(c1)CCC2
inactive: [4] | [2] | [3]
